Screening results as filed in PubChem.
Sampled rows, rich in hits. Any-hit rate of the full collection: about 6.8%.
HCV NS3h FP – blocks HCV NS3 helicase binding to DNA. NS3h Cy5-dT15 DNA binding, fluorescence polarization. inhibition, % at 100 µM. actives 1.6% (n = 16,000). AID 687043;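 active = inhibition above the average over every tested compound plus 3 SD, cut at about 40% in these data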
Cy5 interf NS3h – counter-screen for HCV NS3 helicase inhibitors: fluorescence interference; Cy5-dT15 DNA with NS3h; actives lie on both sides; signal over control mean, under 1 quenches; fluorescence interference ratio at 100 µM; actives 6% (n = 16,000);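 active = compound fluorescence over control fluorescence at most 0.8, a quencher, or at least a set upper limit, an enhancer; inactive = ratio between 0.8 and the set upper limit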
The depositor's hits bear a star.

SMILES	HCV NS3h FP	Cy5 interf NS3h
O=C(CCCC(=O)OCC(F)(F)C(F)F)Nc1ccc(F)cc1F	3	1.1
CC12c3ccccc3C(c3ccccc31)C1C(=O)N(c3cccc([N+](=O)[O-])c3)C(=O)C12 (centres undefined)	18	1
O=C1c2cccc3cccc(c23)C(=O)N1/N=C\c1ccc(Cl)cc1	-20	0.89
O=C(Nc1ccccc1)c1ccc(-c2ccccc2)cc1	2	1.2*
O=C(c1cc(Cl)ccc1Cl)N(Cc1ccccc1)c1ccccn1	8	0.62*
CN(C)C1(c2cccs2)CS(=O)(=O)C1	8	0.99
O=Cc1ccc(/C=C2/SC(=S)N(Cc3ccccc3)C2=O)cc1	10	0.72*
Cc1cc([N+](=O)[O-])c(-c2ccc(C=C3C(=O)c4ccccc4C3=O)o2)cc1Cl	6	1
CCOc1ccc(/C=N\N2CCN(Cc3ccccc3Cl)CC2)cc1OC	12	1
CCOC(=O)c1c(C)[nH]c(/C=N\O)c1O	-8	1
Cc1ccc2c(c1)-c1c(ssc1=S)C(C)(C)N2C(=O)Cc1ccccc1	-15	0.97
O=C(CO/N=C\c1ccccc1)N=Nc1c(O)[nH]c2ccc(Br)cc12	-6	0.78*
COc1ccccc1/C=C1\SC(=S)N(c2ccc(F)cc2)C1=O	-1	1
Cc1ccc(OCC(=O)NCc2ccc3c(c2)OCO3)cc1	5	1
O=C(Nc1ccccc1)Nc1nnc(/C=C/c2ccccc2)s1	16	0.97
Cc1c(Cl)c([N+](=O)[O-])nn1CC(=O)Nc1cc(C(F)(F)F)ccc1Cl	1	0.62*
O=C1NC(=S)NC(=O)C1=Cc1ccccc1OCc1ccc([N+](=O)[O-])cc1	30	0.68*
COc1ccc(NC(=O)c2cnn3c2NC(c2ccccc2)CC3C(F)(F)F)cc1OC (centres undefined)	9	0.73*
C=CCN1C(=O)/C(=C\c2ccc(-c3cc(Cl)ccc3Cl)o2)SC1=S	4	1
Cc1ccc(/C=C/C(=O)Nc2ccc(Cl)cc2Cl)o1	26	0.92
CCOC(=O)C1=C(c2ccccc2)OC(N(C)C)C(c2ccccc2)=C1 (centres undefined)	9	0.93
O=C(Nc1c(F)cc(F)cc1Br)c1nc2nc(-c3ccccc3)cc(C(F)(F)F)n2n1	13	0.71*
CCOc1ccc(C(=O)N2CCCc3ccccc32)cc1OCC	0	1.1
CC(=O)C(N=Nc1ccc2c(c1)OCCO2)=C(C)O	-4	0.89
O=S(=O)(Nc1ccc(O)cc1)c1ccc(F)cc1	1	1
SMILES	HCV NS3h FP	Cy5 interf NS3h
O=C1NC(=O)/C(=C/c2ccccc2OCc2ccc(Cl)cc2)S1	10	1.1
Cc1ccc(C)c(Nc2nc3c(s2)CCCC3)c1	16	0.78*
O=C1/C(=C/c2ccc(Br)o2)SC(=S)N1c1ccccc1	17	0.64*
O=C1C(c2nc3ccccc3s2)=C(O)c2ccccc21	-4	1.1
O=C1c2cccc3cccc(c23)C(=O)N1/N=C\c1ccc(O)cc1	7	1
C=CCN(CC=C)Cn1[nH]c(=O)ccc1=O	15	0.75*
CS(=O)(=O)N1CCN(Cc2ccccc2Br)CC1	-2	0.67*
COc1ccc(C(=O)Oc2cccc3c(OC)ccc(C=O)c23)cc1	6	1.1
O=C(N1CCSCC1)C(F)(F)C(F)(F)C(F)(F)C(F)(F)F	12	0.8*
O=c1oc(-c2cccc(F)c2)nc2cc(Cc3ccc4c(=O)oc(-c5cccc(F)c5)nc4c3)ccc12	3	1.1
CCOc1ccc(/C=C2\C(=O)NC(=O)N(c3ccc(Cl)cc3)C2=O)cc1Cl	26	1
CCOC(=O)Nc1sc2c(c1C(=O)OCC)CCC(CC)C2 (centres undefined)	3	1
COCCN1C(=O)/C(=C/c2ccc3c(c2)OCO3)SC1=S	20	1
COc1ccc(/C=C2/SC(=S)N(Cc3ccccc3)C2=O)c2ccccc12	10	1.1
Cc1cccc(/C(N)=N\OC(=O)Cc2ccc(Cl)cc2)c1	-6	0.95
O=[N+]([O-])c1ccc(N2CCN(S(=O)(=O)c3ccc4ccccc4c3)CC2)cc1N1CCCC1	15	0.99
COc1cc(/C=C2\SC(=S)NC2=O)ccc1Oc1ccc([N+](=O)[O-])cn1	-3	0.89
Cc1ccc(S(=O)(=O)N=Nc2c(O)[nH]c3ccc(Br)cc23)cc1C	-6	0.98
COc1ccccc1/C=C1/SC(=S)N(Cc2ccccc2)C1=O	11	1.1
COc1cccc(NC(=O)/C(=C/c2ccc(C)o2)NC(=O)c2ccccc2)c1	15	0.71*
COCCCn1c(O)c(C2=c3ccccc3=NC2=O)sc1=S	20	1
O=C(c1ccccc1)N1CCN(C(=O)c2cnn3c2NC(c2ccc(Br)cc2)CC3C(F)(F)F)CC1 (centres undefined)	17	1.1
COc1ccc(NC(=O)c2nn3c(c2Br)NC(c2cccs2)CC3C(F)(F)F)c(OC)c1 (centres undefined)	16	0.96
CCOc1cc(C=C2C(=O)NC(=O)NC2=O)ccc1OCc1ccc(Cl)cc1	-15	0.4*
Cn1c(-n2c(CCCN3C(=O)c4ccccc4C3=O)nc3ccccc3c2=O)nc2ccccc21	12	0.67*
SMILES	HCV NS3h FP	Cy5 interf NS3h
CC(CNC(=O)c1cccs1)c1ccccc1 (centres undefined)	-2	0.99
COc1ccc(Cl)cc1C(=O)N(Cc1ccccc1)C(C)C	10	0.97
COc1ccc(NC(=O)C(=O)NCc2ccc(C)cc2)cc1Cl	-6	1.1
COc1cc(Br)cc(/C=C2\C(=O)NN(c3ccccc3)C2=O)c1O	45*	0.82
Cc1ccc(-c2ccc(C=C3C(=O)NC(=O)NC3=O)o2)c([N+](=O)[O-])c1	41*	0.72*
CCOc1cc(C(=S)N2CCOCC2)ccc1OS(=O)(=O)c1ccc(C)cc1	11	0.88
Cn1ccnc1SCC(=O)c1ccc(Br)cc1	12	0.77*
COc1ccc(N2C(=O)c3ccc(OCCOc4ccc5c(c4)C(=O)N(c4ccc(OC)cc4)C5=O)cc3C2=O)cc1	2	0.64*
COc1ccc(C(=O)Nc2cc(C)nc3ccccc23)cc1OC	1	0.94
O=C1S/C(=C/c2ccc(Cl)c([N+](=O)[O-])c2)C(=O)N1c1ccccc1	7	1.1
O=C(/C=C/c1ccccn1)c1ccc(NC(=O)c2cccs2)cc1	6	0.86
COC(=O)c1ccc(OCC(O)CN(C)C)cc1 (centres undefined)	10	0.76*
CCc1ccccc1N1C(=O)/C(=C/c2cc(C)n(-c3cccnc3)c2C)C(=O)NC1=S	6	1.2*
COc1ccc(NC(=O)c2ccc(Cl)cc2)cc1Cl	-2	1
O=C(O)c1cccc(-c2ccc(/C=C3\SC(=O)N(c4ccc(Cl)cc4)C3=O)o2)c1	19	0.76*
C=CCN1C(=O)/C(=C\c2cc(Br)c(OCc3ccc(F)cc3)c(OC)c2)SC1=S	-9	1.2
CCCCCCN1C(=O)C(O)=C(C(C)=O)C1c1ccc2c(c1)OCO2 (centres undefined)	14	1.1
O=C(NC(=S)Nc1ccc(Cl)c(-c2nc3ccccc3o2)c1)c1ccco1	11	1.2*
N#CCCn1cc(/C=N\O)c(-c2ccc(F)cc2)n1	-1	1
Ic1cccc(/C=N\n2cnnc2)c1	0	1
O=C1CC(c2ccccc2)CC2=C1C(c1ccc([N+](=O)[O-])cc1)Nc1ccc(C(=O)c3ccccc3)cc1N2 (centres undefined)	10	1.1
